Most compounds without a hit are left out; they make up all but 7.9% or so of the library.
KB-V1 cytotox: KB-V1 MDR subline cytotoxicity. KB-V1 MDR cells viability, CellTiter-Glo, 72 h. Potency, µM (series often up to 46.1 µM), usual class: cytotoxic. actives 3.4% (n = 400,000); note: % is set by controls: 0 for no effect and ±100 for the full control effect; nearly all actives have a fitted effect of over 60% in size
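KB-V1 cells (P-gp-expressing MDR subline of KB-3-1) in phenol-red-free DMEM with 10% FBS were exposed to library compounds over a concentration series for 72 h at 37 degrees C. Viability read by CellTiter-Glo luminescence; concentration-effect curves fitted after normalization.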
MCF10A rerep: inducers of DNA re-replication in MCF 10A breast cells. MCF 10A DNA re-replication, Hoechst nuclear intensity, 48 h. Potency, µM (top dose mostly 46.1 µM), inactives show at the highest dose activity, positive = re-replication, hits mostly activators. actives 2.9% (n = 350,000); note: % of control where 0% means no effect; nearly all actives have a fitted effect of over 50% in size
HT1080NT lethal: kills 2HG-producing HT-1080-NT fibrosarcoma cells. HT-1080-NT fibrosarcoma viability, CellTiter-Glo ATP luminescence, 48 h. Potency, µM (top dose mostly 46.1 µM), for the others: at the top dose activity, negative = less viability, most hits filed as cytotoxic. actives 1.6% (n = 360,000). AID 686970;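 note: NT is the 2HG producing partner of a matched IDH1 knockdown line; 0% = DMSO-treated cells and -100% = media-only wells without cells; nearly all actives have a fitted effect of over 55% in size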
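Read-out is CellTiter-Glo luminescence after 10 minutes at room temperature, following 48 hours' compound treatment of HT-1080-NT cells (750 cells/well, RPMI, 5% FBS, 37 degrees C).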
SW480 rereplic: DNA re-replication induction in SW480 cells. SW480 DNA re-replication, Hoechst DNA content imaging, 48 h. Potency, µM (highest dose often 46.1 µM), without a hit: at the top dose re-replication activation, most hits filed as activators. actives 1.8% (n = 340,000). AID 624297; note: % of control where 0% means no effect; nearly all actives have a fitted effect of over 55% in size
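Cells (250 per well) received 23 nL compound or DMSO by pin tool and were kept 48 hr at 37 C, 5% CO2. Nuclei were then stained with Hoechst for 40 min and scanned for DNA content.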
KB-3-1 tox: KB-3-1 parental cell cytotoxicity | KB-3-1 viability, CellTiter-Glo ATP luminescence, 72 h | Potency, µM (doses to about 46.1 µM), hits mostly cytotoxic | actives 1.4% (n = 400,000) | AID 1347075; note: % is set by controls: 0 for no effect and ±100 for the full control effect; nearly all actives have a fitted effect of over 60% in size
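KB-3-1 cells, DMEM (no phenol red) + 10% FBS; compound by pin transfer, 72 h, 37 °C. Readout: CellTiter-Glo luminescence after 10 min. Data normalized, curve-fitted.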
HT1080 IDH1KD tx: toxicity to HT-1080 IDH1 knockdown cells (counter line). HT-1080 IDH1 knockdown viability, ATP luminescence, 48 h. Potency, µM (doses to about 46.1 µM), for the others: top-dose activity, negative = toxicity, most hits filed as cytotoxic. actives 2% (n = 360,000);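 note: 0% = DMSO wells and -100% = cell-free medium wells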
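% activity derives from luminescence (CellTiter-Glo), normalised to DMSO and no-cell wells. HT-1080-IDH1KD cells, 750/well, had 48 h compound exposure at 37 °C.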
Starred values were filed as active, the others as inactive; i = inactive; ? = inconclusive; . = no result given; [ ] = remark or other dose. Calls come from the whole dose curve; as a rule, active = well fitted curve in the direction sought with a large enough effect; inconclusive = small, poorly fitted or top-dose-only effect, or another doubt; inactive = no such curve, though single readings can be large; an effect the other way counts as inactive or inconclusive. Potency is the fitted concentration of half-maximal effect.

SMILES	KB-V1 cytotox	MCF10A rerep	HT1080NT lethal	SW480 rereplic	KB-3-1 tox	HT1080 IDH1KD tx
C/C(=N\N1CCN(C2c3ccccc3-c3ccccc32)CC1)c1ccncc1	18.4µM*	15.0%	4.0%	-1.8%	?	-4.5%[9.24 µM]
COc1ccc(-c2noc(C3CCCN(S(=O)(=O)c4cccc(Cl)c4)C3)n2)cc1OC (centres undefined)	5.17µM*	?	6.2%	1.7%	?	-4.8%
Cc1ccc(Nc2cccccc2=O)cc1	i	-46.7%	-3.9%	-11.5%	i	29.1µM*
Cc1ccc(NC(=O)Cn2nc(C)c(S(=O)(=O)N(C)C)c2C)cc1C	23.1µM*	4.8%	0.0%	1.1%	i	-4.0%
CC(C)c1nc(N(C)S(C)(=O)=O)nc(-c2ccc(F)cc2)c1/C=C/C(O)CC(O)CC(=O)O (centres undefined)	.	0.2%	.	?	.	.
Cc1cccc(C)c1NC(=O)Cn1cc(C(=O)C2CC2)c2ccccc21	i	.	.	.	i	.
O=C(Nc1ccccn1)c1cc(-c2ccc(Cl)s2)nc2ccccc12	?	20.6µM*	-18.2%	-2.1%	?	-18.7%
Cn1nc(C(F)(F)F)c2cc(C(=O)Nc3ccc(F)cc3)sc21	i	?	-1.2%	-39.1%	i	-14.6%
CC1(c2nnnn2-c2ccc3c(c2)OCCO3)CCC(=O)N1CCc1c[nH]c2ccccc12 (centres undefined)	i	.	-0.1%	.	i	7.6%
O=C(Cc1sc(-c2ccccc2)nc1-c1ccccc1)Nc1ccccc1	i	?	-19.6%	3.5%	i	-15.0%
O=C1/C(=C/c2cccnc2)CCC/C1=C\c1cccnc1	3.26µM*	1.16µM*	?	1.3µM*	?	?
CCN1C=C(Cc2ccc(F)cc2)C2=C(C1)C(c1ccc(F)cc1)C(C#N)=C(N)O2 (centres undefined)	16.4µM*	?	?	?	?	-1.5%[9.24 µM]
CCO[C@H]1OC(C(=O)NC2CC2)=C[C@@H](c2ccccc2)[C@@H]1CCCO	i	23.1µM*	?	?	i	?
O=C(C=Cc1ccccc1O)c1ccccc1O	?	?	23.1µM*	?	?	18.4µM*
CCc1ccc(NC(=O)Cn2c(=O)ccc3cc(S(=O)(=O)N4CCCC4)ccc32)cc1	?	.	.	.	i	.
N#Cc1c(C(F)(F)F)cc(-c2ccccc2)[nH]c1=O	?	?	-2.4%	13.8%	i	0.8%
CCc1ccc2oc(-c3cc(NC(=O)c4cc([N+](=O)[O-])ccc4N4CCOCC4)ccc3Cl)nc2c1	i	.	.	.	i	.
COc1ccccc1N1CCN(C(c2ccccc2Cl)c2nnnn2C(C)(C)C)CC1 (centres undefined)	?	26.6%	-23.4%	?	?	?
Cc1ccc(-n2ncc3c(NCCC4=CCCCC4)ncnc32)cc1C	i	.	.	.	i	.
COc1ccc2oc(C(=O)Nc3ccc(S(=O)(=O)N(C)C4CCN(C)CC4)cc3)c(C)c2c1	i	15.5%	23.1µM*	?	?	18.4µM*
O=C(O)c1ccccc1SC1=NS(=O)(=O)c2ccccc21	?	.	.	.	i	.
C/C(CC1CC2=C(CC1(C)C)C(C)(C)CCC2)=N\NC(N)=S (centres undefined)	?	-2.6%	?	?	i	5.62µM*
Cc1ccc(C)c(C(=O)NC(C)CCc2ccccc2)c1 (centres undefined)	i	2.5%	5.1%	11.3%	i	-0.3%
CCCOc1ccc(Br)cc1/C=N/NC(=O)c1cc(OC)c(OC)c(OC)c1	i	-1.0%	-5.6%	-7.2%	i	2.8%
COc1ccc(C2C(=O)N(CCc3ccccc3)CC(=O)N2C2CCCC2)cc1 (centres undefined)	3.66µM*	2.5%	-0.1%	1.1%	i	-1.6%
SMILES	KB-V1 cytotox	MCF10A rerep	HT1080NT lethal	SW480 rereplic	KB-3-1 tox	HT1080 IDH1KD tx
COc1ccccc1N1CCN(C(=O)c2cnn(-c3cccc(Cl)c3)c2C2CCN(C(=O)OC(C)(C)C)CC2)CC1	i	.	.	.	i	.
COCCNc1nc2cc(-c3ccc(C)cc3)sc2c(=O)n1C	?	.	4.8%	.	i	20.0%
COc1ccc(-c2cn[nH]c2-c2ccc(OCc3ccccc3F)cc2O)cc1OC	18.4µM*	?	29.1µM*	?	?	18.4µM*
O=C(NCCc1ccccc1)c1ccc2c(c1)nc1n2CCOC1	i	.	.	.	i	.
CS(=O)(=O)C1=NSC2=NC(=O)/C(=C\c3ccc(-c4ccccc4)o3)C(=N)N21	.	2.0%	.	-7.2%	.	.
N#Cc1cnn(-c2nc(SCc3ccccc3)nc3sc4c(c23)CCCC4)c1N	20.6µM*	0.2%	-25.4%	1.3%	i	-24.0%
C(=C\c1nc2ccccc2nc1/C=C/c1ccc2c(c1)OCO2)/c1ccc2c(c1)OCO2	i	.	.	.	?	.
CCOCCCNc1nc2nc3ccc(C)cn3c(=O)c2cc1C(=O)NCC1CCCO1 (centres undefined)	i	10.3µM*	23.9%	9.2µM*	i	8.2%
CCCOc1ccc(C2C(=O)N(C3CCCCC3)CC(=O)N2C2CCCCC2)cc1OC (centres undefined)	i	.	.	.	i	.
O=C(NCC1CCN(Cc2cccc(Cl)c2)CC1)C1CCCN(c2ncnc3c2nc2n3CCCCC2)C1 (centres undefined)	i	10.0%	20.6µM*	0.6%	i	?
CCCCn1c(CNC(=O)C23CC4CC(CC(C4)C2)C3)nnc1SCC(=O)Nc1nnc(C)s1	i	-22.7%	-2.9%	14.4%	i	0.6%
CCc1ccc(Oc2nc3c(C)cccn3c(=O)c2/C=C(\C#N)c2nc3ccccc3s2)cc1	i	.	.	.	i	.
COc1ccccc1C(=O)Nc1c(C(=O)Nc2ccccc2F)oc2ccccc12	i	.	.	.	?	.
COc1cc(C(=O)Oc2ccccc2/C=N/NC(=O)c2ccc(C)c(Cl)c2)cc(OC)c1OC	?	-1.8%	?	?	?	?
Cc1nn(C)c2c1c(-c1ccccc1)cc(=O)n2Cc1ccccc1C#N	i	.	.	.	i	.
CCOC(=O)c1c(-c2ccccc2)oc2ccc(OCC)cc12	?	?	-0.2%	231.5%	i	3.9%
COc1cc2c(cc1NC(=O)CSc1cccc[n+]1[O-])oc1ccccc12	11.6µM*	14.7%	3.9%	-7.0%	?	3.4%
O=C(Nc1ccc(Cl)c(S(=O)(=O)N2CCOCC2)c1)C1CCCC1	i	-2.5%	2.3%	-2.5%	i	0.0%
COc1cccc(-c2onc3ccc(C4(C)OCCO4)cc23)c1	i	18.4µM*	0.0%	15.6%	i	-3.8%
